Rows were chosen to be rich in hits. Some 4.1% of all compounds tested hit in one or more screens of this group.
TRPM1 prom inh: MITF TRPM1 promoter inhibition in SK-MEL-5 cells; SK-MEL-5 TRPM1 promoter luciferase, 24 h; inhibition, % at 12.5 µM; 330,000 compounds, 0.83% hits;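 active = mean inhibition across replicates of 60% or more, whatever share of single replicates reaches that level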
TROY signal inh: blocks TROY-dependent signaling in reporter cells; inhibition, % at 10 µM; AID 1347056; 360,000 compounds, 0.98% hits; Q293 LMP1-TROYcd NF-kB luciferase reporter, 4 h;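 active = compounds whose plate-normalised and pattern-corrected inhibition of the luciferase reporter signal at the single screening dose is 50% or more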
Shn3 inh set2: inhibitors of Schnurri-3 3'UTR reporter in osteoblasts; 360,000 compounds, 0.52% hits; Clone20 osteoblast Shn3 3'UTR firefly luciferase, 24 h; inhibition, % at 12.5 µM;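 active = mean inhibition of at least 75% with every replicate also reaching 75%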
TWEAK-Fn14 inh: inhibitors of TWEAK-Fn14 interaction signaling; TWEAK-stimulated Fn14 reporter cells, luciferase luminescence, 8 h; inhibition, % at 10 µM; 360,000 compounds, 2% hits; AID 1159606; in the data active = inhibition above about 50%
EBV LMP1 NFkB: reduces LMP1-driven NF-kappaB luciferase signal; inhibition, % at 12.5 µM; 350,000 compounds, 0.69% hits; LMP1-induced NF-kappaB luciferase reporter cells, luminescence; in the data active = inhibition above about 41%
Peg3 prom inh-1: inhibitors of Peg3 promoter; HeLa PEG-Prom luciferase reporter, luminescence, overnight; inhibition, % at 20 µM; 360,000 compounds, 1.7% hits; AID 588405;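 active = inhibition of at least 50% at 20 µM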
Peg3 prom inh-2: Peg3 promoter inhibition confirmation. AID 602417. inhibition, % at 20 µM. 1,300 compounds, 84% hits. shares compounds with Peg3 prom inh-1. HeLa PEG-Prom luciferase reporter, luminescence, overnight;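 active = at 20 µM dose, 40% or more inhibition averaged across four replicates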
A number is an active result.

How did Cc1ccc(C2(CCNCc3ccc(N(C)C)cc3)CCOC(C(C)C)C2)cc1 (configuration not stated) do in these assays?
TRPM1 prom inh: inactive; TROY signal inh: inactive; Shn3 inh set2: inactive; TWEAK-Fn14 inh: inactive; EBV LMP1 NFkB: inactive; Peg3 prom inh-1: 56; Peg3 prom inh-2: 63

Results for O=C(CCC1CCCN(C(=O)c2cccc(F)c2)C1)N1CCN(c2ccccn2)CC1 (configuration not stated) ?
TRPM1 prom inh: inactive; TROY signal inh: inactive; Shn3 inh set2: inactive; TWEAK-Fn14 inh: inactive; EBV LMP1 NFkB: inactive; Peg3 prom inh-1: inactive

Results for CCCn1c(=N)n(CC(=O)c2ccc(Cl)cc2)c2ccccc21 ?
TRPM1 prom inh: inactive; TROY signal inh: inactive; Shn3 inh set2: inactive; TWEAK-Fn14 inh: inactive; EBV LMP1 NFkB: inactive; Peg3 prom inh-1: 66; Peg3 prom inh-2: 60

What do the screens show for `Cc1cccc2cc(CNC3CCCC3)c(Cl)nc12`?
TRPM1 prom inh: inactive; TROY signal inh: inactive; Shn3 inh set2: inactive; TWEAK-Fn14 inh: inactive; EBV LMP1 NFkB: inactive; Peg3 prom inh-1: inactive

Results for O=S(=O)(NC1CC(NS(=O)(=O)OCC(Cl)(Cl)Cl)C2CCCCC12)OCC(Cl)(Cl)Cl (configuration not stated) ?
TRPM1 prom inh: inactive; TROY signal inh: inactive; Shn3 inh set2: inactive; TWEAK-Fn14 inh: inactive; EBV LMP1 NFkB: inactive; Peg3 prom inh-1: 57; Peg3 prom inh-2: 93

How did CC(=O)Nc1cccc(NC(=O)c2cc(-c3cccnc3)nc3ccc(Cl)cc23)c1 do in these assays?
TRPM1 prom inh: inactive; TROY signal inh: inactive; Shn3 inh set2: inactive; TWEAK-Fn14 inh: inactive; EBV LMP1 NFkB: inactive; Peg3 prom inh-1: 57; Peg3 prom inh-2: 47

What do the screens show for `CC(C)(C)c1ccc(CN2N=Nc3ccccc3S2(=O)=O)cc1`?
TRPM1 prom inh: inactive; TROY signal inh: inactive; Shn3 inh set2: inactive; TWEAK-Fn14 inh: inactive; EBV LMP1 NFkB: inactive; Peg3 prom inh-1: 94; Peg3 prom inh-2: 55

How did Cc1ccc(Cn2c(=N)n(CC(=O)c3ccccc3)c3ccccc32)cc1 do in these assays?
TRPM1 prom inh: inactive; TROY signal inh: inactive; Shn3 inh set2: inactive; TWEAK-Fn14 inh: inactive; EBV LMP1 NFkB: inactive; Peg3 prom inh-1: 92; Peg3 prom inh-2: 86

How did CC(=O)n1cc(N(C(=O)CCl)c2ccc(C)cc2)c2ccccc21 do in these assays?
TRPM1 prom inh: 74; TROY signal inh: inactive; TWEAK-Fn14 inh: 56; EBV LMP1 NFkB: inactive; Peg3 prom inh-1: 109; Peg3 prom inh-2: 101

How did Cc1cc(C(=O)CSc2nnc3ccccn23)c(C)n1-c1ccccc1 do in these assays?
TRPM1 prom inh: 78; TROY signal inh: 79; Shn3 inh set2: inactive; TWEAK-Fn14 inh: 101; EBV LMP1 NFkB: 81; Peg3 prom inh-1: 101; Peg3 prom inh-2: 81

How did COc1cc(CNCCCN2CCOCC2)cc(Br)c1OCc1ccc(Cl)cc1 do in these assays?
TRPM1 prom inh: inactive; TROY signal inh: inactive; Shn3 inh set2: inactive; TWEAK-Fn14 inh: inactive; EBV LMP1 NFkB: inactive; Peg3 prom inh-1: 100; Peg3 prom inh-2: 100

Results for Cc1ccc(NC(=O)COC(=O)c2ccco2)cc1 ?
TRPM1 prom inh: inactive; TROY signal inh: inactive; Shn3 inh set2: inactive; TWEAK-Fn14 inh: inactive; EBV LMP1 NFkB: inactive; Peg3 prom inh-1: inactive

What do the screens show for `CCOC(=O)c1ccc(NC(=O)Cn2cnc(S(=O)(=O)N3CCCC3)c2)cc1`?
TRPM1 prom inh: inactive; TROY signal inh: inactive; Shn3 inh set2: inactive; TWEAK-Fn14 inh: inactive; EBV LMP1 NFkB: inactive; Peg3 prom inh-1: inactive

How did O=C(Nc1ccc(Oc2nnc(-c3ccccc3)c3ccccc23)cc1)c1ccccc1 do in these assays?
TRPM1 prom inh: inactive; TROY signal inh: inactive; Shn3 inh set2: inactive; TWEAK-Fn14 inh: inactive; EBV LMP1 NFkB: inactive; Peg3 prom inh-1: inactive

Results for c1cncc(Cc2cc3ccccc3[nH]2)c1 ?
TRPM1 prom inh: inactive; TROY signal inh: inactive; Shn3 inh set2: inactive; TWEAK-Fn14 inh: inactive; EBV LMP1 NFkB: inactive; Peg3 prom inh-1: inactive

Results for C=CCN1C(=O)C2(OCCCO2)c2cccc(C)c21 ?
TRPM1 prom inh: inactive; TROY signal inh: inactive; Shn3 inh set2: inactive; TWEAK-Fn14 inh: inactive; EBV LMP1 NFkB: inactive; Peg3 prom inh-1: inactive

How did O=C(Nc1ccccc1C(F)(F)F)c1ncn[nH]1 do in these assays?
TRPM1 prom inh: inactive; TROY signal inh: inactive; Shn3 inh set2: inactive; TWEAK-Fn14 inh: inactive; EBV LMP1 NFkB: inactive; Peg3 prom inh-1: inactive

How did CCOc1ccc(Oc2cc(NC(=O)c3ccco3)cc([N+](=O)[O-])c2)cc1 do in these assays?
TRPM1 prom inh: inactive; TROY signal inh: inactive; Shn3 inh set2: inactive; TWEAK-Fn14 inh: inactive; EBV LMP1 NFkB: inactive; Peg3 prom inh-1: inactive

What do the screens show for `CC(=O)c1c(C)[nH]c(C(=O)COC(=O)CN2C(=O)C3CCCCC3C2=O)c1C` (configuration not stated)?
TRPM1 prom inh: inactive; TROY signal inh: inactive; Shn3 inh set2: inactive; TWEAK-Fn14 inh: inactive; EBV LMP1 NFkB: inactive; Peg3 prom inh-1: inactive

How did Cc1ccc(-c2nc(CS(=O)CC(=O)NCc3ccc(Cl)cc3)c(C)o2)cc1 (configuration not stated) do in these assays?
TROY signal inh: inactive; Shn3 inh set2: inactive; TWEAK-Fn14 inh: inactive; EBV LMP1 NFkB: inactive; Peg3 prom inh-1: inactive

What do the screens show for `COc1ccc(/C=C2/Sc3ccc(C(=O)NCCCN4CCOCC4)cc3NC2=O)cc1OC`?
TRPM1 prom inh: inactive; TROY signal inh: inactive; Shn3 inh set2: inactive; TWEAK-Fn14 inh: inactive; EBV LMP1 NFkB: inactive; Peg3 prom inh-1: 87.9

What do the screens show for `COc1ccc2c(c1)C=C([C@@H]1C[C@H]3CN(c4ccccc4)C(=O)[C@]34CCCN14)CO2`?
TRPM1 prom inh: inactive; TROY signal inh: inactive; Shn3 inh set2: inactive; TWEAK-Fn14 inh: inactive; EBV LMP1 NFkB: inactive; Peg3 prom inh-1: 71; Peg3 prom inh-2: 53

How did CC(=O)c1sc(NC(=O)CCCc2nc3ccccc3c(=O)[nH]2)nc1-c1ccccc1 do in these assays?
TRPM1 prom inh: inactive; TROY signal inh: inactive; Shn3 inh set2: inactive; TWEAK-Fn14 inh: inactive; EBV LMP1 NFkB: inactive; Peg3 prom inh-1: inactive

What do the screens show for `O=C(O)c1ccc(Nc2nc3c(s2)CCCC3)cc1`?
TRPM1 prom inh: 64; TROY signal inh: inactive; Shn3 inh set2: inactive; TWEAK-Fn14 inh: 91; EBV LMP1 NFkB: inactive; Peg3 prom inh-1: 67; Peg3 prom inh-2: 54

What do the screens show for `O=C(NNC(=O)c1cccnc1SCc1cccc([N+](=O)[O-])c1)c1ccccn1`?
TRPM1 prom inh: inactive; TROY signal inh: inactive; Shn3 inh set2: 96; TWEAK-Fn14 inh: inactive; EBV LMP1 NFkB: inactive; Peg3 prom inh-1: 55; Peg3 prom inh-2: 70

What do the screens show for `CC(=O)c1cccc(NC(=O)c2cccc3c(-c4cccnc4)coc23)c1`?
TROY signal inh: inactive; Shn3 inh set2: inactive; TWEAK-Fn14 inh: 58; Peg3 prom inh-1: 66; Peg3 prom inh-2: 61

What do the screens show for `O=C(/C=C/Nc1cccc(C(F)(F)F)c1)C(F)(F)F`?
TRPM1 prom inh: inactive; TROY signal inh: inactive; Shn3 inh set2: inactive; TWEAK-Fn14 inh: inactive; EBV LMP1 NFkB: 65; Peg3 prom inh-1: inactive
